The results in this text go back to PubChem BioAssay AID463173 (ICCB-Longwood Screening Facility, Harvard Medical School, 2010).

The campaign covered roughly 52,000 compounds. About 1,700 (3.3%) were called active. Only a selection was taken, and actives are over-represented in it overall. Unmarked numbers belong to inactive results. Cut-off read from the data, not from the text of the source: active = survival mostly below about 52% (no sharp cut-off); inactive = mostly above about 56%.

This experiment has as its system Wild type. Put plainly: growth inhibition of S. aureus wild type versus tarO mutant, primary screen, teichoic acid synthesis inhibitors, RN4220, OD600 (AID 463173). The conditions noted are these: S. aureus RN4220 wild type/DeltatarO growth, OD600, 18 h, active compounds read low, screened at 18.75 µg/mL (by protocol).
For `CCOc1ccc(C(=O)Nc2ccccc2C(=O)OCc2cc(=O)n3nc(C4CC4)sc3n2)cc1`, the survival was 78%.

For `Cc1ccc(CNC(=O)C2(c3cccs3)CCOCC2)cc1`, the survival was 69%.

Consider `COc1cccc(-n2c(=O)c3c4c(sc3n(Cc3ccccc3C#N)c2=O)CCCC4)c1`, for which the survival was 80%.

As for `COc1ccc(NC(=O)Cn2cc(S(=O)(=O)N3CCN(c4ccccc4F)CC3)c3ccccc3c2=O)cc1Cl`, the survival is 100%.

Consider `CSc1ccc(CCNC(=O)c2c(C)oc3ncn(C)c(=O)c23)cc1`, for which the survival was -4% (active).

On to `CCOc1ccc(-c2cc(C(=O)NCCc3ccccc3)c3c(-c4ccc(C)cc4)[nH]nc3n2)cc1`, for which the survival was 128%.

Take `CC1(C)Cc2nc3sc4c(N5CCOCC5)ncnc4c3cc2CO1`: the survival was 97%.

Turning to `CCN(C(=O)c1cc2c(s1)-c1ccccc1OC2)c1cc(Cl)ccc1OC`, the survival was 8% (active).

On to `Cc1ccc(S(=O)(=O)NCCc2nnc3ccc(SCC(=O)Nc4c(C)cc(C)cc4C)nn23)cc1`, for which the survival was 86%.

Take `CCOc1ccc(C(c2c(O)cc(C)n(Cc3ccco3)c2=O)N2CCN(C)CC2)cc1` (stereo not given): the survival is 66%.

Regarding `CCOc1ccc(CCNC(=O)Cn2nnc(-c3ccccc3)n2)cc1OCC`, the survival is 98%.

Take `COc1ccccc1CNC(=O)Cn1ncn2c(cc3sccc32)c1=O`: the survival was 76%.

With `CC(C)OCCCNC(=O)C(=O)Nc1ccc2nc3n(c(=O)c2c1)CCCCC3`, the survival is 99%.

On to `COc1ccc(Nc2ncnc3c2cnn3-c2ccc(C)cc2)cc1Cl`, for which the survival was 133%.

As for `O=C(CSc1ncc(CO)n1Cc1ccc(F)cc1)NCc1ccco1`, the survival is 134%.

In the case of `COc1cccc(-c2cc(C(=O)N3CCN(c4ccc(F)cc4)CC3)no2)c1`, the survival was 78%.

In the case of `O=C(Nc1ccc(C(=O)N2CCN(c3ccc(Cl)cc3)CC2)cc1)c1nsc2ccccc12`, the survival is 81%.

As to `Cc1cc(C)c(NC(=O)CN2c3ccccc3S(=O)(=O)c3ccccc32)c(C)c1`, the survival was 124%.

Regarding `CCNS(=O)(=O)c1ccc(S(=O)(=O)N(Cc2ccccn2)C2CCCCC2)cc1`, the survival was 107%.

Turning to `COc1ccc(Cl)cc1NC(=O)CN1C(=O)C(C)(C)c2cc(S(=O)(=O)N3CCCCC3)ccc21`, the survival was 81%.

In the case of `Cc1oc2ccc(O)c(CN(C)Cc3ccccc3)c2c1C(=O)Nc1cccc(C(F)(F)F)c1`, the survival was 10% (active).

Regarding `CCn1c(=O)c2cc(C(=O)N(CCCOC(C)C)Cc3ccco3)sc2c2ccccc21`, the survival was 1% (active).

As to `O=C(c1cccs1)c1cn(CCOc2ccccc2Cl)c2ccccc12`, the survival is 80%.

On to `CC(=O)c1ccc(S(=O)(=O)Nc2ccc(-c3ccc(N4CCCCCC4)nn3)cc2)cc1`, for which the survival is 83%.

In the case of `CSc1ncc(C(=O)N2CCN(c3ccc(Cl)cc3)CC2)c(C)n1`, the survival is 124%.

With `O=C(CSc1n[nH]c(-c2ccccc2)n1)NCCCc1ccccc1`, the survival is 69%.

For the molecule `Cc1ccc(NC(=O)N2CC3CCCN3c3ccccc32)cc1C` (stereo not given), the survival is -2% (active).

In the case of `COc1cc(NC(=O)CN(c2cc(C)cc(C)c2)S(=O)(=O)c2c(C)[nH]c(=O)[nH]c2=O)cc(OC)c1`, the survival was 83%.

As for `CC(C)Cn1c(C2CC(=O)N(c3ccccc3Cl)C2)nc2ccccc21` (stereo not given), the survival is 97%.

`COCC(C)NC(=O)C1=CC(c2ccc3c(c2)OCO3)=NS(=O)(=O)N1C` (stereo not given): the survival is 103%.

In the case of `CCS(=O)(=O)c1nc(S(=O)(=O)c2ccc(C)cc2)c(NC(C)c2ccccc2)s1` (stereo not given), the survival was 136%.

Turning to `CN(Cc1ccccc1)S(=O)(=O)c1ccc(F)c(C(=O)Nc2cc(Cl)cc(Cl)c2)c1`, the survival is 76%.

Regarding `COc1ccccc1CNC(=O)CCC1N=C2c3ccccc3N=C(SCC(=O)NCCc3ccccc3)N2C1=O` (stereo not given), the survival was 129%.

For `O=C(CSc1n[nH]c(-c2ccc(F)cc2)n1)N1CCN(c2ccc(F)cc2)CC1`, the survival was -6% (active).

Regarding `O=C(Nc1cccc(C(=O)OCc2cc(=O)n3nc(C4CC4)sc3n2)c1)c1ccccc1`, the survival is 1% (active).

Take `Cc1ccc(-n2ncc(C(=O)NCCCN3CCN(c4cccc(Cl)c4)CC3)c2-n2cccc2)cc1`: the survival was 59%.

With `COc1ccc2oc(=O)c(-c3csc(-c4ccc(Br)cc4)n3)cc2c1`, the survival is 80%.

With `O=C(CSc1nc2ncccc2o1)Nc1ccc(Cl)cc1F`, the survival was 81%.

For the molecule `CCOc1ccc(NC(=O)CSc2nc3ccccc3nc2N2CCOCC2)cc1`, the survival is 112%.

With `CCc1ccc(C(=O)CC2(O)C(=O)N(C(C)C)c3ccccc32)cc1` (stereo not given), the survival is 111%.

Consider `Cc1ccc(CNC(=O)c2cc3ccc4cccnc4c3[nH]2)cc1`, for which the survival is 0% (active).

For the molecule `COc1ccc(NC(=O)CSc2nnc(NC(=O)NC3CCCCC3)s2)cc1OC`, the survival was 65%.

As for `CCCCSc1nnc2c(n1)OC(c1ccc(C)s1)Nc1ccccc1-2` (stereo not given), the survival is 56%.

With `CCc1ccc(NS(=O)(=O)c2c(-c3ccccc3)csc2C(=O)OC)cc1`, the survival was 77%.

For the molecule `COc1cccc(NC(=O)Cn2nc(N3CCN(c4ccccc4)CC3)ccc2=O)c1`, the survival is 85%.

`CCc1ccc(NC(=O)N2c3ccccc3Sc3ccccc32)cc1`: the survival is 1% (active).

For `CC1=C(C(=O)Nc2ccccc2)C(c2ccc(C)o2)NC(=S)N1` (stereo not given), the survival was 109%.

Consider `COC(=O)CNC(=O)N1CCN(S(=O)(=O)c2ccc3c(ccn3C)c2)CC1`, for which the survival was 79%.

Consider `C=Cc1ccc(Cn2c(C(=O)OC)cc3sc(C)cc32)cc1`, for which the survival was 0% (active).

`CCOC(=O)c1ccccc1NC(=O)CSc1nc2cn(CC)nc2c(=O)n1Cc1ccc(Cl)cc1`: the survival was 67%.

Consider `CC(=O)C1=C(c2ccc(Cl)c(Cl)c2)N(C(C)=O)n2c(nnc2-c2ccccc2)S1`, for which the survival is 83%.

Regarding `COc1cc([N+](=O)[O-])ccc1NC(=O)N1CCN(c2cc(-c3noc(C)n3)ccc2C)CC1`, the survival was 78%.

In the case of `CCCOc1ccc(Cn2c(=O)sc3ccccc32)cc1`, the survival was -4% (active).

Turning to `Cc1nc2c(-c3ccccc3)c(C)[nH]n2c(=O)c1Cc1ccc(Br)cc1`, the survival is -5% (active).

Regarding `COc1ccc(-c2cc(C(F)(F)F)nc(SCC(=O)NCc3ccc(F)cc3)n2)cc1`, the survival was 90%.

Consider `Cc1[nH]c2ccccc2c1SCCNC(=O)c1ccc(F)cc1`, for which the survival is 64%.

Take `O=C(Nc1ccc2oc(-c3ccc4ccccc4c3)nc2c1)c1cc(Br)ccc1Cl`: the survival is 96%.

Take `Cc1ccc(C)c(CN2CCCN(Cc3ccccc3C)S2(=O)=O)c1`: the survival is 76%.

Regarding `CCCCNC(=O)CCn1c(=O)c2ccccc2n(Cc2cccc(Cl)c2)c1=O`, the survival was 94%.

As to `CCCN(CCC)c1nc(-c2ccccc2F)nc2ccccc12`, the survival is 1% (active).

For the molecule `O=c1c2ccccc2n(Cc2c(F)cccc2Cl)c(=O)n1CCc1ccccc1`, the survival is 83%.

Regarding `O=C(c1ccccc1)N1CCCC(c2nc3c(nnn3Cc3ccc(F)cc3F)c(=O)[nH]2)C1` (stereo not given), the survival was 104%.

`CC(=O)c1ccc(N2CCN(S(=O)(=O)c3ccc(-c4cc(C)no4)s3)CC2)cc1`: the survival was -6% (active).

As for `Nc1ccc(-c2nc3c(Cl)cccc3[nH]2)cc1`, the survival was 125%.

For the molecule `N#Cc1c(NC(=O)c2ccco2)sc2c1CCCC2`, the survival is 104%.

On to `O=C1CC(c2ccc(Br)cc2)c2c(ccc3ccccc23)N1` (stereo not given), for which the survival was 39%.

As to `COc1ccc(CNC(=O)c2cc3c(=O)n(Cc4ccco4)ccc3nc2C)cc1`, the survival was 74%.

Regarding `O=C(Nc1ccccc1C(F)(F)F)C1(S(=O)(=O)c2ccc(Cl)cc2)CC1`, the survival is 94%.

For `COc1ccc(NC(=O)N2CCc3c([nH]c4ccc(OC)cc34)C2c2ccc(OC)cc2)cc1` (stereo not given), the survival is 93%.

`COc1cc(C(=O)Nc2ccc3nc(SCc4ccc(C)cc4)sc3c2)cc(OC)c1OC`: the survival is 113%.

As for `COc1ccc(-c2nc(CSc3nnc(C)n4c3cc3oc(C)cc34)c(C)o2)cc1OC`, the survival was 89%.

Regarding `Cc1ccc(CCNC(c2ccc(F)cc2)c2nnc(-c3ccccc3Cl)o2)cc1` (stereo not given), the survival is 0% (active).

`CCOc1ccc(NC(=O)c2ccc3nc(C(C)C)oc3c2)cc1`: the survival was 70%.

In the case of `Cc1ccc(S(=O)(=O)N2CCN(Cc3ccccc3Cl)CC2)cc1`, the survival was 19% (active).

`COc1ccccc1Cc1nc2ccccc2nc1SCC(=O)N1CCc2ccccc21`: the survival was 49%.

On to `CCc1ccc(-c2cc(C)no2)cc1S(=O)(=O)Nc1ccc(Cl)cc1`, for which the survival was 74%.

On to `C=CCc1ccccc1OCCn1c(C2CC(=O)N(Cc3ccc(F)cc3)C2)nc2ccccc21` (stereo not given), for which the survival is -16% (active).

With `COCCCNC(=O)c1c(C)nn(-c2ccc(F)cc2)c1-n1cccc1`, the survival is 77%.

Consider `CCC(C)NC(=O)CSc1nc2n[nH]c(C)c2c(=N)n1-c1cc(Cl)ccc1C` (stereo not given), for which the survival was 72%.

With `CSc1ccc(/C=C(\C#N)C(=O)NC2CCCCC2)cc1`, the survival is 95%.

In the case of `Cc1nn(C)c2c1c(-c1ccccc1)cc(=O)n2CC(=O)NC(C)C`, the survival was 70%.

On to `CCn1c(=O)n(-c2ccc3c(c2)OCO3)c2nc(-c3ccc(C(C)C)cc3)nc(C(N)=O)c21`, for which the survival was 130%.

In the case of `Cc1ccc(-c2csc(=Nc3ccccc3)n2CCCO)cc1`, the survival is -7% (active).

Consider `Cn1c(SCCN2CCCC2)nnc1-c1ccncc1`, for which the survival was 112%.

On to `CCn1ccc2c(OCC(=O)Nc3ccc(C(C)=O)cc3)cccc2c1=O`, for which the survival was 53%.

For `COc1cc(NC(=O)Cn2c(-c3ccccc3)cc(C(C)=O)c2C)cc(OC)c1`, the survival is 92%.

Take `CCOC(=O)CC(NC(=O)CCc1c(C)nc2c(c1C)c(=O)n(C)c(=O)n2C)c1ccc(OCC)c(OC)c1` (stereo not given): the survival was 82%.

Take `CCOC(=O)c1nnn(C(CC)C(=O)Nc2ccc(F)cc2)c1C(=O)OCC` (stereo not given): the survival was 99%.

As for `O=C(NCc1ccc(F)cc1)c1ccc2c(Cl)c3c(nc2c1)CCCC3`, the survival was 62%.

For `Cc1ccc(C)c(N2CCN(C(=O)Cn3ncc4c(=O)oc5ccccc5c43)CC2)c1`, the survival is 71%.

Take `O=[N+]([O-])c1ccc(S(=O)(=O)N2CCn3cccc3C2c2ccccc2F)cc1` (stereo not given): the survival is 132%.

On to `CCc1ccccc1NS(=O)(=O)c1ccc2[nH]cc(C(=O)N3CCCCC3)c(=O)c2c1`, for which the survival was 127%.

In the case of `Cc1cccc(NCc2nc3ccccc3n2CCOc2ccccc2C)c1`, the survival was -18% (active).

As to `COc1cccc(-c2ccc3c(N)c(C(=O)c4ccc(Br)cc4)sc3n2)c1`, the survival is 38%.

In the case of `Cc1ccc(-n2c(SCC(=O)N3CCc4ccccc43)nc3c([nH]c4ccccc43)c2=O)cc1`, the survival was 120%.
